This passage reports outcome and Potency results from PubChem BioAssay (NCATS).

In assay [1] the target is Mitogen-activated protein kinase 10 (Mus musculus) (UniProt Q61831). Put plainly: JNK3 AlphaScreen Assay (AID 530; active = well fitted curve in either direction with a large enough effect, not every such curve was filed as active;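 note: kinase came from lysate of stimulated human HepG2 cells; signal reports phosphorylation of biotinylated GST-cJun 1-79 at Ser73 with 10 µM ATP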). Conditions: JNK3 lysate, c-Jun phosphorylation; series mostly up to 57.1 µM. Put shortly: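 HepG2 lysate (IL-1b/TNFa pre-activated) + biotin-GST-cJun 1-79 + anti-pSer73 cJun; cpd titration, 15 min RT; ATP 10 uM start; Tris pH 7.6, MgCl2, DTT, vanadate; beads in EDTA buffer; AlphaScreen.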
(Alpha assays give light when donor and acceptor beads are brought close together.)

The target of assay [2] is Cytochrome P450 3A4 (Homo sapiens) (UniProt P08684). Put plainly: qHTS Assay for Inhibitors and Substrates of Cytochrome P450 3A4 (AID 884). Note: nearly all actives have a fitted effect of over 50% in size. Note: potency is the fitted concentration of half-maximal effect. Conditions: recombinant CYP3A4, Luciferin-PPXE luminescence; series mostly up to 57.1 µM. Put shortly:
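Luminescent readout of luciferin produced by CYP3A4 (20 nM) dealkylation of Luciferin-PPXE, 25 uM (its KM). NADPH-driven reaction ran 60 min at RT after 10 min compound preincubation; data scaled to 57 uM ketoconazole as 100% inhibition.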
For orientation: Quantitative high-throughput screening tests each substance at several concentrations.

Assay [3] has the same target. The assay is described as follows: qHTS Assay for Activators of Cytochrome P450 3A4 (AID 885). Note: nearly all actives have a fitted effect of over 65% in size. Conditions: recombinant CYP3A4, Luciferin-PPXE luminescence, 60 min; series mostly up to 57.1 µM. Put shortly:
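Human CYP3A4 dealkylates Luciferin-PPXE to luciferin, which luciferase detection converts to light. Substrate was at its KM (25uM), buffer 200mM KPO4, reaction 60 min at RT.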

Each structure is given as a SMILES string. Records with an inconclusive call do not appear. A call without a number means that no potency is given here. Active and inactive are the calls of the source. Unless noted, calls come from the whole dose curve; as a rule, active = well fitted curve in the direction sought with a large enough effect; inconclusive = small, poorly fitted or top-dose-only effect, or another doubt; inactive = no such curve, though single readings can be large; an effect the other way counts as inactive or inconclusive.

Cytochrome P450 3A4 (Homo sapiens), sequence (P08684 whole entry, looked up): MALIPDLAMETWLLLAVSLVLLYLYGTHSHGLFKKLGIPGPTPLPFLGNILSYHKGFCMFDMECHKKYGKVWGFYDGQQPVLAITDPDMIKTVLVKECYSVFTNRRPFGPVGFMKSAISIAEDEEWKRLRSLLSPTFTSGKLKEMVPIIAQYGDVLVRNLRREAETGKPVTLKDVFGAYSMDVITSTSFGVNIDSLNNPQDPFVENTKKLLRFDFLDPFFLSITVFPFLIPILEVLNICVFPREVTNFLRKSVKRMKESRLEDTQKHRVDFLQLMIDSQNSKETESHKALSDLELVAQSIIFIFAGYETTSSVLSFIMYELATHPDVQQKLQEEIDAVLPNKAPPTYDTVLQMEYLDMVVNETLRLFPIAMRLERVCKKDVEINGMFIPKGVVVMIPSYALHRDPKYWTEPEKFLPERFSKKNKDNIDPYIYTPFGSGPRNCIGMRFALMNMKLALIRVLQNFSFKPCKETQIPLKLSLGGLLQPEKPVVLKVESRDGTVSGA

Regarding `COC(=O)c1ccc(C(/C=C/[C@@H](C)C(=O)N(C)Cc2ccccc2)NC(=O)OCc2ccccc2)cc1` (some centres not stated), the call in assay [1] was inactive. The Potency in assay [2] is 1.58 µM (active). In addition, the Potency result in assay [3] was “inactive”.

Consider `COC(=O)c1ccc(C(NC(=O)OCc2ccccc2)/C(=C/[C@@H](C)C(=O)NCc2ccc(OC)c(O)c2)c2cccnc2)cc1` (some centres not stated), for which the compound was classed as inactive in assay [1]. Moreover, in assay [2], the Potency was 2.51 µM (active). Further, the Potency entry in assay [3] is “inactive”.

`CCCCCCN(C(=O)CCCCCN1C(=O)NC(C2CCCCC2)C(C(=O)OCc2ccccc2)=C1C)C(C(=O)NCCCC)c1ccc(OCC(=O)OC)c(C(=O)OC)c1` (configuration not stated): the call in assay [1] was inactive. Also, the Potency in assay [2] was 3.16 µM (active). For the same compound, in assay [3], the Potency result was “inactive”.

For the compound `CC(C)CC1(C(=O)O)C=CCN1C(=O)c1ccccc1` (configuration not stated), in assay [1], the compound was called inactive. The Potency entry in assay [2] was “inactive”.

For the compound `CC1=C(C(=O)OCc2ccccc2)C(c2cccc([N+](=O)[O-])c2)NC(=O)N1CCCCCC(=O)O` (configuration not stated), the outcome in assay [1] was inactive. Also, the Potency result in assay [2] was “inactive”.

Regarding `COC(=O)CNC(=O)[C@@]1(C)C=C[C@@H](Cc2ccccc2)N1C(=O)OC`, the compound was called inactive in assay [1]. In addition, the Potency in assay [2] is 12.6 µM (active). Also, the Potency result in assay [3] is “inactive”.

In the case of `COC(=O)[C@@H]1C[C@H]1[C@@H](NC(=O)c1ccc(Br)cc1)c1ccccc1`, the outcome in assay [1] was inactive. Besides, the Potency in assay [2] is 25.1 µM (active). Moreover, in assay [3], the Potency entry is “inactive”.

Take `COC(=O)c1ccc(C(NC(=O)OCc2ccccc2)/C(F)=C/[C@@H](C)C(=O)NCc2cc(C)on2)cc1` (some centres not stated): the compound was classed as inactive in assay [1]. The Potency in assay [2] is 2.51 µM (active). Also, in assay [3], the Potency result was “inactive”.

Regarding `CCC[C@@H]1C[C@@]1(CCC)[C@@H](NC(=O)Oc1ccccc1)c1ccc(C(=O)OC)cc1`, the call in assay [1] was inactive. In assay [2], the Potency is 15.8 µM (active). Moreover, the Potency entry in assay [3] is “inactive”.

`Cc1ccc(CNC(=O)C2(CC(C)C)C=CCN2C(=O)c2ccccc2)o1` (configuration not stated): in assay [1], the result was inactive. Besides, the Potency in assay [2] was 15.8 µM (active).
